# Lassa entry inh = blocks Lassa virus binding to or entry into cells. AID 540256. 1.2% of 300,000 active. Lassa virus pseudotype entry inhibition, cell reporter. Potency, µM (series often up to 37.9 µM), hits mostly inhibitors; calls by dose curve; tested in HEK293 cells; also: nearly all actives have a fitted effect of over 50% in size
# FBPA Giardia inh = blocks Giardia fructose-bisphosphate aldolase activity. 0.71% of 290,000 active. Potency, µM (highest dose often 59.6 µM), usual class: inhibitors. purified Giardia FBPA. AID 2451. A8B2U2; also: nearly all actives have a fitted effect of over 55% in size
# Target sequence (A8B2U2 whole entry, looked up): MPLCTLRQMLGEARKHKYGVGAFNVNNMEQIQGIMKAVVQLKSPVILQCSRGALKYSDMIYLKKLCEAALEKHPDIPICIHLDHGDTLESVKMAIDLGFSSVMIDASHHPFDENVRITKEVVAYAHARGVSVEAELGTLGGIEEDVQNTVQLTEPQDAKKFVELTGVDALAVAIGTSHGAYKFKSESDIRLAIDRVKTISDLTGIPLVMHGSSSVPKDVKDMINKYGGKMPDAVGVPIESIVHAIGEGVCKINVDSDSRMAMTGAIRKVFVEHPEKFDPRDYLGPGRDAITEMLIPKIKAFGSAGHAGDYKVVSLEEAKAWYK
#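 40 nM FBPA preincubated 10 min at RT with compound (up to 57.5 uM final), then substrate plus GAPDH/TPI/NAD/arsenate coupling and diaphorase/resazurin added. Fluorescence read after 20 min at RT, 525/598 nm.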
# MARV entry inh = inhibitors of Marburg virus binding or cell entry; AID 540276; Potency, µM (highest dose often 37.8 µM), hits mostly inhibitors; Marburg virus pseudotyped entry inhibition, cell reporter; 1.8% of 300,000 active; calls by dose curve; tested in HEK293 cells
# FMDV inh = antivirals against foot and mouth disease virus | FMDV antiviral cell-based qHTS | Potency, µM (doses to about 57.9 µM), most hits filed as inhibitors | 1.2% of 410,000 active; calls by dose curve; tested in HEK293T cells; also: read-out not given here; nearly all actives have a fitted effect of over 45% in size
# HCV inh = blocks hepatitis C virus; Potency, µM (doses to about 41.8 µM), actives largely listed as inhibitors; 3.4% of 340,000 active; Huh7.5.1 HCVcc-Cre infection, luciferase reporter, 44 h; AID 651820
#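 Luciferase read-out (15 sec integration) after a 15 min room-temperature substrate step quantifies HCVcc-Cre infection. Cells, 1,000 per well, had compound added 4 h post-plating, then virus at ~0.5 moi, and were cultured 44 h.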
# HCMV inh = inhibitors of human cytomegalovirus; 4.5% of 410,000 active; HFF cells, HCMV-luciferase reporter, 72 h; active compounds read low; AID 1259415; activity change, negative = inhibition, % at 57.5 µM; in the data active = activity change below about -60%; inconclusive = no clear call, values can overlap the other calls; inactive = above about -39%
#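 Inhibition of viral replication was scored as loss of reporter luminescence in HFFs infected with HCMV-luciferase (MOI 1 PFU/cell) for 72 h; compounds tested at 2 doses, normalized to buffer and Salinomycin controls.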
# Hits are given with their value; 0 = inactive; ? = inconclusive; - = no result given; ! = a repeat was not active; [ ] = another dose, or the depositor's remark. Hits are enriched below; roughly 8.3% of the tested compounds scored in any of these assays. Unless noted, calls follow the shape of the dose curve; as a rule, active = well fitted curve in the direction sought with a large enough effect; inconclusive = small, poorly fitted or top-dose-only effect, or another doubt; inactive = no such curve, though single readings can be large; an effect the other way counts as inactive or inconclusive.
SMILES,Lassa entry inh,FBPA Giardia inh,MARV entry inh,FMDV inh,HCV inh,HCMV inh
O=P1(O)Oc2c(c(-c3ccccc3)cc3ccc4ccccc4c23)-c2c(-c3ccccc3)cc3ccc4ccccc4c3c2O1,-,0,0,-,-,-
O=C(NCCc1ccccc1Cl)c1ccc2c(c1)nc1n2CCCCC1,?,-,-,25µM,-,-81
CCOC(=O)c1cccc(NC(=O)CCc2c(C)nn(-c3ccc(N4CCCCC4)nn3)c2C)c1,?,-,-,0,-,0
CSCCC(NS(=O)(=O)c1ccc2c(c1)oc(=O)n2C)C(=O)N1CCN(c2cccc(Cl)c2)CC1 (centres undefined),?,-,-,0,-,?
O=C(COC(=O)c1ccc[nH]c1=O)Nc1ccc(N2CCCCC2)cc1,-,-,-,2.51µM,0,-75.4
Cc1ccc(-c2csc(NC(=O)c3cccc(S(=O)(=O)N4CCN(C)CC4)c3)n2)cc1,0,0,0,13µM,?,0
Fc1ccccc1NC(=S)N1CCN(c2ccccn2)CC1,0,0,0,0,0,0
N=C(N)SCCN,0,?,35.5µM!,0,0,0
Cc1cc2c(cc1C)NC(c1nc3ccccc3[nH]1)C1=C(CC(C)(C)CC1=O)N2 (centres undefined),0,-,0,0,0,-104.6
COc1ccc(CNCCc2c(C)[nH]c3ccc(OC(F)(F)F)cc23)c(OC)c1,?,0,6.31µM,0,17.8µM,-66.2
CCOc1ccc2oc(C(=O)OCC(=O)NCC3CCCO3)c(C)c2c1 (centres undefined),11µM,-,0,0,?,0
CCOc1ccc(NC(=O)c2sc3nc4c(cc3c2N)CN(Cc2ccccc2)CC4)cc1,0,-,0,0,-,0
CCCCCCCCCC[Si](C)(C)CCC(=O)N[C@@H](Cc1ccc(C)cc1)c1ccccc1,-,-,0,-,-,-
O=C(c1ccco1)N(CCC(c1ccccc1)c1ccco1)Cc1ccc(F)cc1 (centres undefined),23µM,0,?,?,?,0
CC1CCCCN1c1nc(-c2ccncc2)nc2ccccc12 (centres undefined),0,0,?,0,10µM,0
CCOc1ccc(C2c3[nH]c4ccccc4c3CCN2C(=O)CCC2CCCC2)cc1 (centres undefined),?,-,-,0,-,-80.5
CCN1CCN(CCCNC(=O)C2c3ccccc3C(=O)N(c3ccc(OC)cc3)C2c2ccc(OC)cc2)CC1 (centres undefined),0,0,?,0,0,-61.7
CC1=C(C(=O)Nc2ccccc2C)C(c2ccncc2)n2nc(SCc3ccccc3Cl)nc2N1 (centres undefined),0,-,0,0,-,0
CC1C(=O)OC2CC34C5CC(C(C)(C)C)C36C(OC(=O)C6O)OC4(C(=O)O5)C21O (centres undefined),-,0,-,-,-,-
COC(=O)c1cc2oc3ccccc3c2n1Cc1nc(-c2cccc(C)c2)oc1C,-,-,?,0,-,0
COc1ccc(Cn2c(-c3ccc(OC)cc3)nc3ccccc32)cc1,0,0,0,0,?,0
COCCCNc1nc2c(c(=O)[nH]c(=O)n2C)n1C[C@@H](O)COc1ccccc1,-,-,0,-,-,-
COc1ccccc1C(=O)Nc1ccc2c(c1)nc1n2CCN(Cc2ccccc2)C1,?,0,?,?,?,-68
CCOc1ccccc1Nc1cc(-c2ccccc2)nc(C)n1,0,-,0,0,-,0
CCOc1ccc(C(c2c(NC(=O)c3ccccc3)sc(C)c2C)N2CCN(CCO)CC2)cc1 (centres undefined),?,0,8.91µM,0,?,0
SMILES,Lassa entry inh,FBPA Giardia inh,MARV entry inh,FMDV inh,HCV inh,HCMV inh
CCCCN(CC)CCCNC(=O)c1c(C)oc2ncnc(N3CCOCC3)c12,0,-,-,0,-,-66
c1ccc2c(c1)CCN(c1ncnc3nc[nH]c13)C2,0,0,0,0,0,0
Cc1[nH]c2ccc(C(=O)OC(C)C(=O)NC3(C#N)CCCCC3)cc2c1C (centres undefined),?,-,?,0,14.1µM,0
COc1ccc(C(=O)OCC(=O)c2c[nH]c3ccccc23)cc1OC,-,-,-,0,0,0
CCCc1[nH]nc2c1C(c1ccccc1OCC)C(C#N)=C(N)O2 (centres undefined),0,0,0,0,0,0
FC(F)(F)c1cccc(NC(=S)NNC(=S)Nc2cccc(C(F)(F)F)c2)c1,-,0,-,-,-,-
CCN1C(=O)/C(=C2\C=CC3=C(CCCC3)N2CC)SC1=S,-,-,0,-,-,-
COc1ccc2cc(CNCCOCCOCCNCc3ccc4cc(OC)ccc4c3)ccc2c1,?,-,?,39.8µM,3.98µM,-97.6
Cc1ccc(-c2c[n+](CC(=O)Nc3c(C)cccc3C)c3n2CCC3)cc1,-,0,-,0,0,-67.6
CNC(=O)c1cc(S(=O)(=O)NCc2ccncc2)ccc1OC,-,0,-,0,0,?
CCOC(=O)c1sc(N)c(C(=O)Nc2ccccc2OC)c1C,2.5µM,0,?,0,0,0
CC#CCN1c2ccccc2[C@]23C[C@@H](C(=O)OC)N(S(=O)(=O)CCCC)C2=NC(C(=O)OC)=C(C(=O)OC)[C@H]13,-,0[12.9 µM],-,-,-,-
COC(=O)[C@H](COC(C)(C)C)NC(=O)O[C@H]1C(=O)c2ccc(OC)cc2O[C@@H]1c1ccc2c(c1)OCO2,-,0,0,-,-,-
NC(CSCc1cccc(Br)c1)C(=O)O (centres undefined),-,0,-,0,0,-65
Cc1cc(C(=O)N/N=C/c2ccc(Cl)c([N+](=O)[O-])c2)c(C)n1-c1ccc(F)cc1,13µM,?,?,0,?,-92.5

# Assay outcomes as filed in PubChem.
